In all, about 1,500 compounds went through this assay and about 460 (31%) were called active. Inconclusive results (about 1%) are left out.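 Rule for the calls: active = curve reaches 40% activation over neutral controls at an AC40 no higher than the top valid tested concentration; inconclusive = no clear call, values can overlap the other calls; inactive = signal moving opposite to the expected increase, and the rest.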 Only a sample is shown. Potency and affinity values are given separately.
test: activators of glucose-dependent insulin secretion, dose response, cell-based, INS-1E, Gaussia luciferase, luminescence, cherry-pick, set 2 (AID 977607); settings: INS-1E GLuc insulin secretion reporter, 2-3 h, stronger effect = higher value; at 35 µM, 100% = signal doubled over neutral wells unless noted;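 note: 0% = median of the plate neutral control wells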

Max activation, inactive:
COc1ccc(-c2cc(NC=O)c3ncc(-c4ccc(OC)c(OC)c4)n3c2)cc1 90% [at 3.8 µM, 100% = signal doubled over neutral wells], CC(=O)Nc1cc(-c2ccc(N3CCN(C)CC3)cc2)cn2c(-c3cccc(C(=O)N(C)C)c3)cnc12 -24% [at 0.046 µM, 100% = signal doubled over neutral wells], COc1ccc(CNC(=O)CN2C(=O)NC3(CCCCCC3)C2=O)cc1 -13.8% [at 0.005 µM, 100% = signal doubled over neutral wells], CCC(O)c1nc2ccccc2n1CCc1ccccc1 (stereo not given) -18.7% [at 0.005 µM, 100% = signal doubled over neutral wells], CCOC(=O)c1nc2nc(-c3cccs3)cc(C(F)(F)F)n2n1 -16% [at 0.135 µM, 100% = signal doubled over neutral wells], CC1Cc2ccccc2N1C(=S)NC(=O)c1cccc(Br)c1 (stereo not given) -15.5% [at 0.005 µM, 100% = signal doubled over neutral wells], Cc1c(Cc2ccccc2)sc(NC(=O)C(C)(C)C)c1C(N)=O -18.8% [at 0.015 µM, 100% = signal doubled over neutral wells], COc1ccc(C(=O)/C=C2\NCCc3cc(OC)c(OC)cc32)cc1OC 24%, COc1ccc(/C(C)=N/Nc2ccc(C(=O)O)cc2)cc1OC 24.3%, C=CCN1C(=O)c2n[nH]c(COC)c2C1c1ccc(F)cc1 (stereo not given) -25.3% [at 0.015 µM, 100% = signal doubled over neutral wells], Cc1cc(=O)oc2c3c(cc(OCC(=O)NC(C)C)c12)OC(C)(C)CC3 34% [at 0.42 µM, 100% = signal doubled over neutral wells], CC(=O)Nc1ccc(-c2ccnc3c2CC(C)(C(=O)Nc2cccc(OC(F)(F)F)c2)O3)cc1 (stereo not given) -44.4%, Nn1c(-c2ccccc2)cc(-c2ccccc2)cc1=O 27.3%, CNc1nc(OCC#N)nc(N2CCCCC2)n1 25%, COc1cc2c(cc1OC)CN(C(=O)Cc1ccccc1)CC2 -21.2%, COc1ccc(C(=O)N2CCc3cc(OC)c(OC)cc3C2c2ccc(OC)c(OC)c2)cc1OC (stereo not given) 24.4% [at 0.005 µM, 100% = signal doubled over neutral wells], Cc1ccccc1SC1CCN(C(=O)C2CCC(=O)N(C3CC3)C2)CC1 (stereo not given) -25.3%, CCOc1ccc(OCCC(=O)N(CC)CC(=O)NCc2cccs2)cc1 -21% [at 11 µM, 100% = signal doubled over neutral wells], O=C(CC(NC(=O)c1ccccc1)c1ccccc1)Nc1cccc2ccccc12 (stereo not given) -27.5%, Nc1[nH]c(C(=O)c2ccccc2)c(-c2c(F)cccc2F)c1C(=O)c1ccc(Cl)c(Cl)c1 53.9%, C#Cc1cccc(-n2nnc(C(=O)OC)c2-c2ccccc2)c1 -13.8% [at 0.42 µM, 100% = signal doubled over neutral wells], COC(=O)C1=C(C)NC(=S)NC1c1ccc(OC)cc1 (stereo not given) -18.4% [at 0.135 µM, 100% = signal doubled over neutral wells], COc1ccc(CCC(=O)NC2CCC(C)CC2)cc1 (stereo not given) -13.6% [at 0.135 µM, 100% = signal doubled over neutral wells], c1ccc2c(NCC3CCCO3)nc(N3CCCCC3)nc2c1 (stereo not given) -16.1% [at 3.8 µM, 100% = signal doubled over neutral wells], CC1=CC(c2ccccc2)n2nc(NC(=O)CCC(=O)O)nc2N1 (stereo not given) -12.8% [at 1.2 µM, 100% = signal doubled over neutral wells], CC(=O)c1ccc(OCC(=O)N(C2CCCCC2)C2CCS(=O)(=O)C2)cc1 (stereo not given) -11% [at 0.0016 µM, 100% = signal doubled over neutral wells], CCN(Cc1ccccc1)S(=O)(=O)c1ccc(C(=O)Nc2nnc(C)o2)cc1 39.3% [at 3.8 µM, 100% = signal doubled over neutral wells], CN(C)CCCN(C(=O)CCOc1ccccc1)c1nc2ccc(F)cc2s1 -14.1% [at 0.015 µM, 100% = signal doubled over neutral wells], COc1cc2c(cc1OC)CN(C(=O)CNS(=O)(=O)c1ccc(C)c(C)c1)CC2 13.4% [at 11 µM, 100% = signal doubled over neutral wells], COc1ccccc1-c1cnc2c(c1)C(=O)N([C@H](C)CO)C[C@@H](C)[C@@H](CN(C)C(C)=O)O2 35.5% [at 0.015 µM, 100% = signal doubled over neutral wells], O=C(NC1CCCCC1)c1cccnc1Sc1ccccc1 -28.1% [at 0.015 µM, 100% = signal doubled over neutral wells], CCCCc1nc(NCCN)c(C#N)c2c1CSC(C)(C)C2 -17.6% [at 0.046 µM, 100% = signal doubled over neutral wells], O=C(Nc1ccc(Br)cc1)c1cc2ccccn2n1 -31.1% [at 0.42 µM, 100% = signal doubled over neutral wells], O=C(NC(=S)NCC1CCCO1)c1ccc(Cl)cc1Cl (stereo not given) -19.4% [at 0.005 µM, 100% = signal doubled over neutral wells], O=C(OCc1c(-c2ccccc2)ncc2ccccc12)c1cccs1 -36.4% [at 11 µM, 100% = signal doubled over neutral wells], CCc1nc2ccc(C(=O)N(C)CCCN(C)C)cn2c1N(C=O)CCC(C)C -21.2% [at 1.2 µM, 100% = signal doubled over neutral wells], O=C(O)CNS(=O)(=O)c1ccc2c(c1)Cc1cc(S(=O)(=O)NCC(=O)O)ccc1-2 -16.4% [at 0.0016 µM, 100% = signal doubled over neutral wells], Cc1cc(-c2ccc(Br)cc2)n2nc(C)cc2n1 -25.9% [at 0.005 µM, 100% = signal doubled over neutral wells], c1ccc(-c2nc(NCC3CC3)nc3ccsc23)cc1 -19.8%, COc1cc2[nH]c(-c3ccc(C)cc3)cc(=O)c2cc1OC -18.5% [at 3.8 µM, 100% = signal doubled over neutral wells], CC(=O)NN1C(=O)c2ccccc2NC1c1ccccc1O (stereo not given) -23.9% [at 0.42 µM, 100% = signal doubled over neutral wells], O=C(Cn1nnc(-c2ccccc2)n1)N=Nc1c(O)[nH]c2ccccc12 32.5%, COc1cc(Cl)c(C)cc1NC(=O)c1ccccc1NC(=O)CN1CCN(C(C)=O)CC1 -25.4% [at 3.8 µM, 100% = signal doubled over neutral wells], COc1ccc2nc3ccccc3nc2c1NC(=O)c1ccc(Cl)cc1 -10.8% [at 0.046 µM, 100% = signal doubled over neutral wells], COc1cc2c(cc1OC)C(Nc1ccccc1)=NC(C)(C)C2 -20.4% [at 0.005 µM, 100% = signal doubled over neutral wells], Cc1cc(Oc2cccnc2)ccc1NC(=O)Cc1cn(C)c2ccccc12 -32.7%, Cc1cc(C(=O)NC(C)CCC(C)C)c2ccccc2n1 (stereo not given) 29.7% [at 1.2 µM, 100% = signal doubled over neutral wells], O=C(Nc1ccccc1C(=O)N/N=C/c1ccccc1)c1ccco1 -16.8% [at 0.0016 µM, 100% = signal doubled over neutral wells], CCCCNC(=O)C1(C)CCN1C(=O)Cc1cccc2ccccc12 (stereo not given) 11.1% [at 0.015 µM, 100% = signal doubled over neutral wells], CCNC(=O)C1(C)CCCN1Cc1cccc(C(F)(F)F)c1 (stereo not given) -24%, CCOc1ccc(C(=O)NCC(=O)Nc2cc(C)ccn2)cc1OCC -21.2% [at 11 µM, 100% = signal doubled over neutral wells], Cn1c(=O)n(Cc2ccccc2Br)c2ccccc21 20.4% [at 0.0016 µM, 100% = signal doubled over neutral wells], O=c1[nH]nc(-c2ccc(F)cc2)cc1Cc1cccs1 13.5% [at 3.8 µM, 100% = signal doubled over neutral wells], Clc1ccc(-c2cc(CN3CCOCC3)no2)cc1 -22.2% [at 11 µM, 100% = signal doubled over neutral wells], CCNc1nc(NCC)nc(N(C)/N=C/c2ccco2)n1 24.3% [at 11 µM, 100% = signal doubled over neutral wells]

From PubChem BioAssay AID977607 (Broad Institute, 2014)
